Among the data in PubChem BioAssay (NCI) are growth values, retold here.

The panel holds about 83,000 compounds, 20% with a hit somewhere; the sample as a whole holds those more often.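 Single-dose data. Exposure time 48 hours. Values below 10 considered active.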 Active and inactive are the calls of the source.

The test system of the assay is MDA-MB-468 breast. The experiment in a line: NCI-60 one-dose screen, 48 h (100 = growth as untreated, 0 = no growth, -100 = all killed). As to conditions: 10 µM unless noted.
`Cc1ccc(/C=C(\C#N)n2nnc3cc(F)c(F)cc32)cc1`: the growth was 17.3% (inactive).
Then `CC(C)(C)OC(=O)N[C@@H](Cc1ccccc1)C(=O)N(Cc1ccccc1)C1(C(=O)NCc2ccccc2)CCN(Cc2ccccc2)CC1`, with 7.09% (active); and `Cc1ccc2c(n1)C(=O)C(Cl)=C(Nc1ccc(C(C)C)cc1)C2=O`, with -44.8% (active).
